This passage reports binding signal results from article PMC8384837, “Expanding the binding specificity for RNA recognition by a PUF domain”.

Common to all, as to assay: yeast three-hybrid, YBZ-1, SC-Leu-His + 0.5 mM 3-AT, 4 days
Holding throughout (details): tags: N-Gal4 AD-HA kept; label: inside an RPR1-promoter hybrid RNA with tandem MS2 sites; ssRNA

In one experiment the target is PUM1 PUF domain R2-LWV (Homo sapiens, UniProt Q14671 828-1176, N899L;Y900W;Q903V). The method, boiled down: (§1)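 Each repeat of the Pumilio-1 PUF domain was randomized at its three base-contacting residues, and these libraries were co-expressed from a centromeric plasmid with matching RNA elements in strain YBZ-1. After four days on SC-Leu (input) or SC-Leu-His + 0.5 mM 3-AT (selection), the repeat regions were PCR-amplified and Illumina-sequenced. The interaction score compares variant frequency between input and selection as a log change, computed in log2 with a pseudocount of 1 for absent variants.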

In another experiment the target is PUM1 PUF domain R2-QWL (Homo sapiens, UniProt Q14671 828-1176, N899Q;Y900W;Q903L). The method, boiled down: as §1
Another experiment has as its target PUM1 PUF domain R2-RKV (Homo sapiens, UniProt Q14671 828-1176, N899R;Y900K;Q903V). The method, boiled down: as §1
The target of another experiment is PUM1 PUF domain R1-GGQ (Homo sapiens, UniProt Q14671 828-1176, S863G;R864G). The method, boiled down:
as §1

Another experiment deals with PUM1 PUF domain R1-YLR (Homo sapiens, UniProt Q14671 828-1176, S863Y;R864L;Q867R). In a few lines: as §1
In a further experiment the target is PUM1 PUF domain R8-TWK (Homo sapiens, UniProt Q14671 828-1176, N1122T;Y1123W;Q1126K). In a few lines:
as §1

A further experiment addresses PUM1 PUF domain R3-RIG (Homo sapiens, UniProt Q14671 828-1176, C935R;R936I;Q939G). The method, boiled down:
as §1

The target in another experiment is PUM1 PUF domain R3-RTC (Homo sapiens, UniProt Q14671 828-1176, C935R;R936T;Q939C). The method, boiled down: as §1
The target of a further experiment is PUM1 PUF domain R7-RRC (Homo sapiens, UniProt Q14671 828-1176, S1079R;N1080R;E1083C). The method, boiled down: as §1
The target of the next experiment is T1, PUM1 PUF domain R6-HFR (Homo sapiens, UniProt Q14671 828-1176, N1043H;Y1044F;Q1047R).
T1 sequence: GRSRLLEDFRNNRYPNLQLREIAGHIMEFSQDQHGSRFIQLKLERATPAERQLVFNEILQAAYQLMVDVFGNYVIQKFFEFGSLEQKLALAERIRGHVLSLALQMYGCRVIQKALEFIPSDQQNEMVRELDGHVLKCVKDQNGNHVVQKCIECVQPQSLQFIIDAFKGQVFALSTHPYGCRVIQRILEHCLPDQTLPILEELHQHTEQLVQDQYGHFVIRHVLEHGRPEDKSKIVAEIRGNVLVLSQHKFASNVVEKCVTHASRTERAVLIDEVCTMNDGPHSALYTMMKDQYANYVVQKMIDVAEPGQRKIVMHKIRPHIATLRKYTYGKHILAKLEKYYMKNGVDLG
The method, boiled down:
as §1

Sequence of PUM1 PUF domain R8-TWK (Q14671 828-1176 N1122T/Y1123W/Q1126K): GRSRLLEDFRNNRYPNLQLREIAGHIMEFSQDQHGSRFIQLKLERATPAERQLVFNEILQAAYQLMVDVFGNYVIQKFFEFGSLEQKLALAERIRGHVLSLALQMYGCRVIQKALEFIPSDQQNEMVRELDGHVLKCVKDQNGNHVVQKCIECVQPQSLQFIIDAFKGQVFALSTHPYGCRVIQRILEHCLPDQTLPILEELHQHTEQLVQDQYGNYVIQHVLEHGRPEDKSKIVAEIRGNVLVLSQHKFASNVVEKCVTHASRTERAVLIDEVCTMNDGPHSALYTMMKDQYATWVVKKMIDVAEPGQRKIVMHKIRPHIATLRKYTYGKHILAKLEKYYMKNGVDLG

Turning to “GGCUAGAACUAGUGGAUCCCCCGGCGCCCGGCGGCUCGAGCCCGGGUAAGUGUAAAAAGUCUGCAUGCCGCCGGGCGCCAUGCCUGCAGGUCGACUCUAGAAAACAUG”, the binding signal is 4.15 log2 enrichment (interaction score) in the experiment with PUM1 PUF domain R2-LWV, 5.92 log2 enrichment (interaction score) with PUM1 PUF domain R2-QWL and 3.51 log2 enrichment (interaction score) with PUM1 PUF domain R2-RKV.

“GGCUAGAACUAGUGGAUCCCCCGGCGCCCGGCGGCUCGAGCCCGGGUAAGUGUAAAUCGUCUGCAUGCCGCCGGGCGCCAUGCCUGCAGGUCGACUCUAGAAAACAUG”: the binding signal is 1.77 log2 enrichment (interaction score) in the experiment with PUM1 PUF domain R1-GGQ and 3.95 log2 enrichment (interaction score) with PUM1 PUF domain R1-YLR.

Consider “GGCUAGAACUAGUGGAUCCCCCGGCGCCCGGCGGCUCGAGCCCGGGUAAGUGUAAAGAGUCUGCAUGCCGCCGGGCGCCAUGCCUGCAGGUCGACUCUAGAAAACAUG”, for which the binding signal in the experiment with PUM1 PUF domain R2-RKV was 4.57 log2 enrichment (interaction score).

Turning to “GGCUAGAACUAGUGGAUCCCCCGGCGCCCGGCGGCUCGAGCCCGGGUAAGGGUAAAUAGUCUGCAUGCCGCCGGGCGCCAUGCCUGCAGGUCGACUCUAGAAAACAUG”, in the experiment with PUM1 PUF domain R8-TWK, the binding signal was 3.33 log2 enrichment (interaction score).

As for “GGCUAGAACUAGUGGAUCCCCCGGCGCCCGGCGGCUCGAGCCCGGGUAAGUGUAAUUAGUCUGCAUGCCGCCGGGCGCCAUGCCUGCAGGUCGACUCUAGAAAACAUG”, the binding signal in the experiment with PUM1 PUF domain R3-RIG is 2.45 log2 enrichment (interaction score); in the experiment with PUM1 PUF domain R3-RTC it was 3.59 log2 enrichment (interaction score).

On to “GGCUAGAACUAGUGGAUCCCCCGGCGCCCGGCGGCUCGAGCCCGGGUAAGUCUAAAUAGUCUGCAUGCCGCCGGGCGCCAUGCCUGCAGGUCGACUCUAGAAAACAUG”, for which the binding signal with PUM1 PUF domain R7-RRC was 4.91 log2 enrichment (interaction score).

Turning to “GGCUAGAACUAGUGGAUCCCCCGGCGCCCGGCGGCUCGAGCCCGGGUAAGUGCAAAUAGUCUGCAUGCCGCCGGGCGCCAUGCCUGCAGGUCGACUCUAGAAAACAUG”, the binding signal with PUM1 PUF domain R6-HFR was 2.56 log2 enrichment (interaction score).

On to “GGCUAGAACUAGUGGAUCCCCCGGCGCCCGGCGGCUCGAGCCCGGGUAAGUGUAAAUGGUCUGCAUGCCGCCGGGCGCCAUGCCUGCAGGUCGACUCUAGAAAACAUG”, for which, in the experiment with PUM1 PUF domain R1-YLR, the binding signal is 2.04 log2 enrichment (interaction score).
